According to the supplement of paper PMC6555819:

system: PPARg DBDmut:RXRa IVT, anti-PPARg (DBD mutation: PPARg1 K132A/R137A, NR concentration 270 nM, RXRa partner concentration 90 nM); assay: PBM binding z-score (relative to random genomic background probes); higher = stronger binding; sequences stand for … in GC…GCGATTGACAGCGTAGAATGAAGG
Method in brief: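 Regression normalization was applied to scanned fluorescence from custom Agilent 4×180K protein-binding microarrays. Before scanning, arrays were incubated 1 h with ligand-free nuclear receptor dimers, and binding was detected with antibodies against each partner (one per run). Binding z-scores use the random background probes as reference.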

Sequence	PBM binding z-score
TCTTGTAGATCAAGCAGGCTAAGAAAGCCTGAGT	-0.469
ACTAGCAGACCAAGGGTCACTCAAGATTAGTCCG	0.151
GCGACTGGGGCAAAGCCGGTTACCATAAGGTTGG	-0.287
ATATGTAGGGTATCGGGTCATTCAGTTTGCGCAT	2.46
CGTCCAAGGTTATAGGAGGTCAGTGAAGACAGAT	0.293
ACTATTAGTTGAGACGAAGGCAACCGATAGGTTG	1.16
CCGACTGGGGCAGAAGGTTACCATAAGCCAGCCC	-0.993
TCATATAGCTAAACAGGTGAAAGTCCGTAAGTTA	-0.631
CGAACTAGGTCGGAACAGGACAGTGAAGGATGAT	0.508
TAGCCTAGGTCATTGGGCCAGTATCGTACGCATC	0.593
TCTCGGAGGACACGAAGGGCAGAGCTTTCCAGAG	-0.999
TCTGCTAGGTCAGTTGGTCAGTTAACGAGCTGCC	1.52
ACTAGCAGGCCAAGGGTCACTTAAGATTAGTCCG	0.182
CCTCGGGGGACAGAAGGTCAGAGCTGTCCGCTTT	1.67
GCTCGGATGACAAGGTCAGAGCTTTGTCCGTAGA	-1.27
CCTACTGGGCCACCAGGTCATTGATATCAACGTT	-0.327
TGAATGAGGTTAAAGAACAGGGAACGTGGCGTCG	0.69
GCGACTGGGGCATCAGCAGGTTACGATAACTTAA	-0.586
TAGCCTAGGTCATTCAGGAGCCAGTATAGAAAGC	0.758
ACTGACAGGTGAGTGAAGGTAACTCAGCTGGACG	0.18

Sequence	PBM binding z-score
AATACAGGGTCATCGTAGGCCAGAGGACGCACAG	1.52
CGAACTGGGTCATTGACAGGACAGTGAATAGTAA	1.06
GCTTACGAGTCAAAGGTTATAGCATGAATAGAAT	0.924
CCTAGTTGGTCCGGAGGTCACACACCGGATATGA	-0.285
TAGCCTAGGTCATGCAGGCCAGTATAGTGTCGGC	0.61
TAGCATAGGTCATGGGCCAGTATACCACGCGAAC	0.682
TCATACAGGTAAAAGGTGAAAGTCGGTGTGGTAA	0.157
TCAAGCAGGCCAGAGGGTCACTCAAGAGGTACGG	-1.19
CTACCAAGGTGAACAAGGTCGTCGATTACTATTC	0.293
TCTGCTAGGTCAACGAGGGTCAGCTAATCTGCTA	-0.294
TCTTGTGGATCAGCAGGTTAAGAAAGCTGGCCAA	-0.449
CCTACTGGACCATTCAGAGGTCATTGATCATATG	0.483
ATCGAAAGATCGACGAGGTGAGTATACACCGTTT	0.0625
CCAGACAGGTGAGAAGGTAAGTCAGCCTCGATTA	-1.11
GTGACTGGGGCAAAGCAGGTTACCATAAGGTTGG	1.15
GCTAGCAGGCCATTTGGGTCACTGAATGACGGGC	-0.118
TCATATAGGTAAATGCTAGGTAAAAGTCCGATCT	0.817
ACAGACAGGTGATGAAGGGAACTCAGGCTATCAT	0.471
GCTAGTTGGTCAGTAAAAGGTCACACCCCGGTCG	-0.641
ACTATTTGTTGACTTAGGGCAACCGATACGACGC	1.51
